The list is not random: actives were taken first. Their share in the collection is about 3.6%.
KDM4E inh: qHTS Assay for Inhibitors of Human Jumonji Domain Containing 2E (JMJD2E); Lysine-specific demethylase 4E (Homo sapiens), B2RXH2; JMJD2E catalytic domain, FDH-coupled NADH fluorescence (FDH is formaldehyde dehydrogenase); Potency, µM (titrated, usually from 57.1 µM), most hits filed as inhibitors; 1.6% of 230,000 active; AID 2147, 2009; active means well fitted inhibition curve with a large enough effect, not every such curve was filed as active; inconclusive means small, poorly fitted or top-dose-only effect, or another doubt; inactive means no such curve, though single readings can be large or run the other way; further: nearly all actives have a fitted effect of over 50% in size
KAT2A inh: qHTS Assay for Inhibitors of GCN5L2; Histone acetyltransferase KAT2A (Homo sapiens), Q92830; GCN5L2 HAT assay, ThioGlo1 CoA-SH fluorescence; Potency, µM (series often up to 58.9 µM), hits mostly inhibitors; 0.21% of 390,000 active
Target sequence (Q92830 whole entry, looked up): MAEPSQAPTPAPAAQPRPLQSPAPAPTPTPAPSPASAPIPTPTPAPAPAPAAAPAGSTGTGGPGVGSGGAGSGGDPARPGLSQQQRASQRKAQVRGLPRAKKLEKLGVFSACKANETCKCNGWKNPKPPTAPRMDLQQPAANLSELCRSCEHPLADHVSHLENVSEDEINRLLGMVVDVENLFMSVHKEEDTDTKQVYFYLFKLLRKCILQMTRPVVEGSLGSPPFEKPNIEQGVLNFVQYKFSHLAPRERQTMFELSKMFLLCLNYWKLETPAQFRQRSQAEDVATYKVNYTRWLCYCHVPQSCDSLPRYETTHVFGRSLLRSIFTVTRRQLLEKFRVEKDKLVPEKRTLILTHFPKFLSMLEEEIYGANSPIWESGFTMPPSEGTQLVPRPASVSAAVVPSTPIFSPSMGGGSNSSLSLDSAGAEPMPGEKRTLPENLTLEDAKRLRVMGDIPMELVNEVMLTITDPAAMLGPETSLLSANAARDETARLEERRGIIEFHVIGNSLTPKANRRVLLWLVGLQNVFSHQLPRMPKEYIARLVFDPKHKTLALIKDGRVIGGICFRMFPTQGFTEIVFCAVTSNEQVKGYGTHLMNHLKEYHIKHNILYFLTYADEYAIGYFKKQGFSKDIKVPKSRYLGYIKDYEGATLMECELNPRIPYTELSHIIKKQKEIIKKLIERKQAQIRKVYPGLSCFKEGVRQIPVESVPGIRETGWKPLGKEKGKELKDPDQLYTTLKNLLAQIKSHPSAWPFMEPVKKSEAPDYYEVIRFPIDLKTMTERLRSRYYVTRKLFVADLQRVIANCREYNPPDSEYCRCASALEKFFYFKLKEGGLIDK
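ThioGlo1-coupled HAT assay: 20nM GCN5L2, 70uM acetyl-CoA, 75uM H3(1-25) peptide, pH 7.5. Fluorescence read at 340/540nm at start and after 20 min at room temperature.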
IMPase Li inh: qHTS Assay for Identifying the Cell-Membrane Permeable IMPase Inhibitors: Potentiation with Lithium; CHO-M1 cells, IP1 TR-FRET (IP-One), carbachol + lithium; Potency, µM (top dose mostly 59.4 µM), hits mostly inhibitors; 0.35% of 210,000 active;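 further: IP1 builds up when IMPase is blocked and the TR-FRET signal falls; nearly all actives have a fitted effect of over 50% in size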
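CHO-M1, 2000 cells/well, 16–30 h culture; cpd + low Li+, 30 min 37C; lysis with d2-IP1/Eu-anti-IP1 Ab, 10 min RT; TR-FRET 665/620 ratio and 620 channel; AC50 via Hill.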
Sfp inh: qHTS Assay for Inhibitors of Bacillus subtilis Sfp phosphopantetheinyl transferase (PPTase). 4'-phosphopantetheinyl transferase ffp (Bacillus subtilis), Q9F4F7. Biochemical Sfp PPTase activity, qHTS. Potency, µM, actives largely listed as inhibitors. 3.5% of 310,000 active;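 further: the enzyme is Sfp with the accession as filed and its product quenches rhodamine fluorescence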
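Reaction rates are the 30-min fluorescence difference (ex 525, em 598 nm) in wells containing 15 nM Sfp, 5 uM rhodamine-CoA and 12.5 uM BHQ-2-YbbR at pH 7.6 with 10 mM MgCl2.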
NPSR antagonist: qHTS Assay for Antagonists of the Neuropeptide S Receptor: cAMP Signal Transduction. 1% of 220,000 active. AID 1461, 2008. Q6W5P4. Potency, µM (titrated, usually from 38.3 µM), actives largely listed as inhibitors. CHO-NPSR cells, cAMP TR-FRET, antagonist mode; further: nearly all actives have a fitted effect of over 50% in size
Epigenetic derep: Quantitative High-Throughput Screen for Regulators of Epigenetic Control; AID 1865, 2009; 0.2% of 280,000 active; Potency, µM (doses to about 53.9 µM), actives largely listed as activators; murine LDR cells, GFP reporter derepression, 30 h; further: nearly all actives have a fitted effect of over 60% in size
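GFP-positive cell count by laser-scanning cytometry (objects 20–120 um) after 30 h, 37 C compound exposure of murine LDR cells; reporter is CMV-GFP integrated at a silenced locus, inducible by HDAC or DNMT inhibitors.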
Hits are given with their value; . = inactive; ? = inconclusive; / = no result given; [ ] = another dose, or the depositor's remark. Unless noted, the call rests on the fitted dose curve; in most records, active means well fitted curve in the direction sought with a large enough effect; inconclusive means small, poorly fitted or top-dose-only effect, or another doubt; inactive means no such curve, though single readings can be large; an effect the other way counts as inactive or inconclusive.

SMILES	KDM4E inh	KAT2A inh	IMPase Li inh	Sfp inh	NPSR antagonist	Epigenetic derep
CCc1ccc(C2/C=C\CNC(c3ccccc3)C(=O)N2Cc2ccc(C)cc2)cc1 (centres undefined)	/	/	/	.	/	/
Cn1cccc1-c1cc(C(=O)O)[nH]n1	.	.	.	45µM	.	.
CCN(c1ccccc1)S(=O)(=O)c1nnc(NC(=O)C2CCCCC2)s1	/	.	/	/	/	.
COc1ccc(OC)c(C(=O)CSc2nnc(Cc3cccs3)n2C)c1	?	.	.	45µM	.	.
C=CC1=C2C=C(C3CC3)N(Cc3ccco3)C=C2C(=O)C(C)(OC(=O)c2ccco2)C1=O (centres undefined)	.[11.4 µM]	/	.	.	/	/
CNC(=S)Nc1sc2c(c1C(=O)OC)CCC2	?	.	.	.	.	.
COCCn1c(=NC(=O)c2nc3ccccc3s2)sc2cc(S(C)(=O)=O)ccc21	?	.	22.4µM	.	?	.
COc1ccccc1CCNC(=O)c1cc(-c2ccccn2)nc2ccccc12	/	.	/	/	/	/
COC(=O)c1ccc(C2/C(=C(/O)c3ccc(OC(C)C)cc3)C(=O)C(=O)N2c2cc(C)on2)cc1 (centres undefined)	.	.	10µM	.	.	.
COc1ccc(NC(=O)CSc2ccc3c4c(cccc24)C(=O)c2ccccc2-3)cc1	.	22.4µM	.	39.8µM	.	?
CCOC(=O)c1c[nH]c2cc(OCC(C)C)c(OCC(C)C)cc2c1=O	/	.	/	.	/	/
O=C(NCCCCc1ccccc1)C12CN(Cc3ccccc3)CC1C(c1ccc([N+](=O)[O-])cc1)=NO2 (centres undefined)	.	?	.	28µM	.	.
CNNC(=S)Nc1cccc(C(F)(F)F)c1	.	.	/	.	.	.
CC(C)c1cnc2c(c1SCC(=O)NCc1ccccc1Cl)c(=O)n(C)c(=O)n2C	/	.	/	/	/	.
COc1ccccc1C1C(C(=O)c2cc3ccccc3o2)=C(O)C(=O)N1CCN1CCOCC1 (centres undefined)	.	.	32µM	.	.	.
c1ccc(OCc2nc3ccccc3s2)cc1	.	.	.	.	.	.
Nc1ccc2nc(-c3ccccc3)sc2c1	?	/	11µM	.	.	.
CC(=O)[C@@]1(N=Nc2ccc(S(N)(=O)=O)cc2)CCOC1=O	/	/	.	/	/	/
CCCOc1ccc(/C=N/Nc2ccccn2)cc1OC	?	.	.	?	.	.
C=CCN1CCc2c(cc(O)c(O)c2Br)[C@@H](c2ccccc2)C1	14µM	.	.	.	.	.
Cc1ccc(CNC(=O)CS(=O)(=O)c2cn(CC(=O)N3CCOCC3)c3ccccc23)cc1	/	.	/	40µM	/	/
O=C(CNC(=O)c1ccccc1F)OCc1nc2ccccc2s1	.	.	.	.	.	.
O=c1c(-c2cc(O)c(O)c(O)c2)coc2cc(O)c(O)c(O)c12	2.8µM	?	.	.	/	.
Cc1ccc2cc(CN(Cc3ccc(F)cc3)Cc3nnnn3C3CCCC3)c(=O)[nH]c2c1	?	.	.	22µM	?	.
O=C(CCC(=O)N1CCSc2ccccc21)NCc1cccc(Cl)c1	/	4.47µM	/	.	/	/
SMILES	KDM4E inh	KAT2A inh	IMPase Li inh	Sfp inh	NPSR antagonist	Epigenetic derep
COc1ccc(C)cc1NC(=O)Cc1ccc(NC(=O)N2CCCCc3ccccc32)cc1	/	.	/	/	/	.
O=C(CSc1nncc2ccccc12)Nc1ccccc1	/	.	/	.	/	/
CCC12CN3CC(CC)(CN(C1)C3c1c(O)ccc3ccccc13)C2=O (centres undefined)	13µM	.	.	.	?	.
COc1ccc(N=Cc2c(O)c3ccccc3n2C(C)=O)cc1	?	.	/	17.8µM	.	.
Cc1[nH][nH]c(=O)c1C(c1c(C)[nH][nH]c1=O)c1cn(Cc2cccc3ccccc23)c2ccccc12	.	.	.	.	.	.
CCC1=C(c2ccc(C)cc2)S(=O)(=O)N=C1N1CCC(C(=O)NCCc2cccc(OC)c2)CC1	/	.	/	/	/	.
Nc1cnccc1C(=O)O	0.63µM	.	.	25µM	.	.
c1ccc(CNc2nc(CN3CCOCC3)nc3scc(-c4ccccc4)c23)cc1	.	.	.	?	.	.
COC(=O)N1[C@H]2CC[C@@]3(C)CC(=O)C[C@]1(C)C3c1ccccc12	.	/	.	.	/	.
CCOc1ccccc1N1CCN(c2nc(N)c(C#N)c(CC#N)c2C#N)CC1	?	.	.	15.8µM	.	?
O=c1c2cc(N3CCOCC3)ccc2[nH]c(=S)n1Cc1ccccn1	?	.	?	20µM	.	.
CCOC(=O)C(NC(=O)N(C)C)(Nc1sc(C)c(CC)c1C#N)C(F)(F)F (centres undefined)	.	.	.	44.7µM	.	.
C=CCOC(/C=C/c1ccccc1)CC (centres undefined)	/	/	/	.	/	/
CCOc1ccc(NC(=O)Cn2nnc(C(=O)NCc3ccc(OC)cc3)c2N)cc1	/	.	/	.	/	/
CCOC(=O)c1ccc(NC(=S)Nc2cccc(N)n2)cc1	.	.	/	8.91µM	?	.
CCCS(=O)(=O)c1c(S(=O)(=O)CCC)c2c(N)cccn2c1C(=O)c1ccccc1	.	.	.	.	.	.
C=CCC(C)(O)CCc1ccccc1 (centres undefined)	.	/	.	.	/	.
CC1(C)CC(CC(=O)Nc2ccccn2)C(=O)O1 (centres undefined)	.	.	.	.	.	.
O=C(CCC(=O)Nc1ccccc1)NNS(=O)(=O)c1ccc(Cl)cc1	/	.	/	56µM	/	/
O=[N+]([O-])c1c(Nc2ccccn2)cc(Cl)c2nonc12	1µM	?	/	7.94µM	10µM	.
O=CNc1ncn[nH]1	/	/	.	/	/	/
COc1ccc(OC)c(C2C(C(=O)c3cc4ccccc4o3)=C(O)C(=O)N2c2cc(C)on2)c1 (centres undefined)	?	.	11µM	.	?	.
O=C1CC(Nc2ccc(N3CCOCC3)cc2)C(=O)N1c1ccccc1F (centres undefined)	.	.	.	50µM	.	.
O=C1c2ccccc2C(=O)c2c1oc(C(F)(F)F)c2C(=O)c1ccccc1	.	.	.	.	5µM	.
Cc1cc(/C=C2\SC(=S)N(Cc3ccco3)C2=O)c(C)n1-c1ccccc1	.	.	.	.	.	?
